Sfp inh: qHTS Assay for Inhibitors of Bacillus subtilis Sfp phosphopantetheinyl transferase (PPTase); 4'-phosphopantetheinyl transferase ffp (Bacillus subtilis), Q9F4F7; Biochemical Sfp PPTase activity, qHTS; Potency, µM, without a hit: largest response in the series, negative = inhibition, usual class: inhibitors; 310,000 compounds, 3.5% hits;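 further: the enzyme is Sfp with the accession as filed and its product quenches rhodamine fluorescence; potency means the concentration at half of the fitted maximal effect; 0% = enzyme reaction without inhibitor and -100% = no enzyme wells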
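Step 1, compound plus 15 nM Sfp-PPTase, 15 min, room temperature. Step 2, add rhodamine-CoA (5 uM) and BHQ-2-YbbR (12.5 uM). Step 3, read 525/598 nm fluorescence at 0 and 30 min.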
KDM4E inh: qHTS Assay for Inhibitors of Human Jumonji Domain Containing 2E (JMJD2E) | Lysine-specific demethylase 4E (Homo sapiens), B2RXH2 | JMJD2E catalytic domain, FDH-coupled NADH fluorescence (FDH is formaldehyde dehydrogenase) | Potency, µM (highest dose often 57.1 µM), inactives show at the highest dose activity change, negative = inhibition, hits mostly inhibitors | 230,000 compounds, 1.6% hits | AID 2147, 2009; active means well fitted inhibition curve with a large enough effect, not every such curve was filed as active; inconclusive means small, poorly fitted or top-dose-only effect, or another doubt; inactive means no such curve, though single readings can be large or run the other way;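 further: potency means the concentration at half of the fitted maximal effect; 0% = wells with enzyme and -100% = buffer wells without enzyme; nearly all actives have a fitted effect of over 50% in size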
Target sequence (B2RXH2 1-337 limits assumed): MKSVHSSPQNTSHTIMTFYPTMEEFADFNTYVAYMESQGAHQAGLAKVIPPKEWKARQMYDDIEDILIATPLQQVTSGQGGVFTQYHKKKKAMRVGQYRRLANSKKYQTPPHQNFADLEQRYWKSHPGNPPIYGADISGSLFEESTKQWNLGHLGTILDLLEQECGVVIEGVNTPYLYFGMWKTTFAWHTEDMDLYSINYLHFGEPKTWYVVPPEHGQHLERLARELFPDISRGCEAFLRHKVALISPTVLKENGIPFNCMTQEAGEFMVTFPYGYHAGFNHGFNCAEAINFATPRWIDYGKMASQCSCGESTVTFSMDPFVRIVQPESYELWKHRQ
FBPA coupling cs: qHTS Assay for Inhibitors of Fructose-1,6-bisphosphate Aldolase from Giardia Lamblia: Coupling assay counterscreen; coupling enzyme system counterscreen, AmpLite Red fluorescence; activity change, negative = inhibition, % at 58.2 µM, hits read low; 290,000 compounds, 0.67% hits; AID 2472, 2010; in the data active means activity change below about -30%
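First, compound is pin-transferred into glyceraldehyde-3-phosphate coupling-enzyme reagent at 57.5 uM final and held 10 min at RT. Next, substrate, coupling system and AmpLite Red are added. After 20 min RT, fluorescence (525/598 nm) is read.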
GoLoco inh red: qHTS Assay for Inhibitors of RGS12 GoLoco Motif Activity (Red Fluorophore); Guanine nucleotide-binding protein G(i) subunit alpha-1 (Homo sapiens), P63096; Gai1:RGS12 GoLoco peptide FP, rhodamine, 10 min; Potency, µM (highest dose often 61.6 µM), inactives show top-dose activity, negative = inhibition, usual class: inhibitors; 230,000 compounds, 0.44% hits; active means well fitted inhibition curve with a large enough effect, not every such curve was filed as active; inactive means no such curve, though single readings can be large or run the other way; further: potency means the concentration at half of the fitted maximal effect; nearly all actives have a fitted effect of over 30% in size
Target sequence (P63096 whole entry, looked up): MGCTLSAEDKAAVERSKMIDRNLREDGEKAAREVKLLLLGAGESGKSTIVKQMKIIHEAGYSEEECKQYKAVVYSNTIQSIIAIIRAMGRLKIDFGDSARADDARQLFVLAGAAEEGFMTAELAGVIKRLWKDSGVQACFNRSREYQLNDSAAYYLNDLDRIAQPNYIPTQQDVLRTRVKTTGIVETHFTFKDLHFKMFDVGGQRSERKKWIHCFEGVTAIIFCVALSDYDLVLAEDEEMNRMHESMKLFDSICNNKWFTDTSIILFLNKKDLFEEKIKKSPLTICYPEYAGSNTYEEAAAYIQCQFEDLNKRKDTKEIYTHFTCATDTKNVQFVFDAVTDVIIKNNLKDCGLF
ALDH1A1 inh: qHTS Assay for Inhibitors of Aldehyde Dehydrogenase 1 (ALDH1A1) | Aldehyde dehydrogenase 1A1 (Homo sapiens), P00352 | Purified ALDH1A1, NADH fluorescence, propionaldehyde substrate | Potency, µM (highest dose often 75.3 µM), for the others: at the top dose activity, negative = inhibition, hits mostly inhibitors | 220,000 compounds, 7.3% hits; active means well fitted inhibition curve with a large enough effect, not every such curve was filed as active; inconclusive means small, poorly fitted or top-dose-only effect, or another doubt; inactive means no such curve, though single readings can be large or run the other way;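 further: potency means the concentration at half of the fitted maximal effect; plate controls were no enzyme wells and a reference inhibitor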
NPSR antagonist: qHTS Assay for Antagonists of the Neuropeptide S Receptor: cAMP Signal Transduction; Q6W5P4; CHO-NPSR cells, cAMP TR-FRET, antagonist mode; Potency, µM (series often up to 38.3 µM), without a hit: at the highest dose activity change, negative = inhibition, most hits filed as inhibitors; 220,000 compounds, 1% hits; AID 1461, 2008; further: potency means the concentration at half of the fitted maximal effect; nearly all actives have a fitted effect of over 50% in size
An asterisk follows results filed as active; ? = inconclusive; . = no result shown; [ ] = dose if it differs, or a comment. Most compounds without a hit are left out; they make up all but 8.5% or so of the library. Unless noted, the call rests on the fitted dose curve; in most records, active means well fitted curve in the direction sought with a large enough effect; inconclusive means small, poorly fitted or top-dose-only effect, or another doubt; inactive means no such curve, though single readings can be large; an effect the other way counts as inactive or inconclusive. Unless noted, on the % scale 0 is the no-effect control and ±100 the full control effect.

SMILES	Sfp inh	KDM4E inh	FBPA coupling cs	GoLoco inh red	ALDH1A1 inh	NPSR antagonist
CCc1c(C)sc(NC(=O)c2cc(CC(C)C)on2)c1C#N	-7%	36%	5	6%	?	3%[46.1 µM]
CCNc1ncc2nc(-c3ccccc3)c(=O)n(CCOC)c2n1	5%	.	0	-10%	?	.
COc1ccc(NS(=O)(=O)c2cc(NC(=O)CC3CCCC3)ccc2N2CCOCC2)cc1	25µM*	?	-8	11%	3.2µM*	-53%
CCc1ccc(CNC(=O)C2CCCN(c3nnc(C)c4c(C)n(-c5ccccc5)nc34)C2)cc1 (stereo unspecified)	56µM*	.	.	.	.	.
O=c1c(Cl)c(Cl)cnn1-c1ccccc1	14%	4%	-5	12%	13µM*	-19%[46.1 µM]
O=C1/C(=C/C=C/c2ccco2)SC(=S)N1NS(=O)(=O)c1ccccc1	13µM*	16µM*	-5	42%	.	-16%
COC(=O)c1ccccc1NC(=O)CNc1cc(OC)c(OC)cc1C	-8%	?	-8	3%	10µM*	17%
COc1cc(C(C(=O)NC(C)(C)C)N(Cc2ccccc2)C(=O)c2cnccn2)cc(OC)c1OC (stereo unspecified)	11%	-4%	1	3%	7%	8%[46.1 µM]
C[C@H](CO)NC(=O)[C@H](C)[C@H]1C[C@]1(C)[C@H](NC(=O)OCc1ccccc1)c1ccccc1	26%	-5%	3	1%	22µM*	5%
O=C(Nc1ccc(O)c(C(=O)O)c1)Oc1ccccc1	?	?	0	-2%	?	-18%
COCCNc1ncnc2ccc(-c3c(C)noc3C)cc12	12%	.	1	-6%	?	.
CCN(CC)S(=O)(=O)c1ccc(-n2cnnn2)c(C)c1	13%	5%	4	2%	?	1%[46.1 µM]
O=C(COc1ccc(S(=O)(=O)NC2CCCCC2)cc1)NC1CC1	10%	.	.	.	.	.
CC(=O)c1ccc(N(C)C)c2c(N(C)C)cccc12	-29%	-7%	-55*	-15%	4%	-12%[46.1 µM]
CN(C)S(=O)(=O)c1cccc(NC(=S)N/N=C/C(c2ccccc2)c2ccccc2)c1	?	?	-2	1%	10µM*	-1%
COc1cccc(S(=O)(=O)Nc2cccc(C(=O)N3CCOCC3)c2)c1	28%	-2%	1	6%	14µM*	-6%[46.1 µM]
COc1ccc(-c2nc3cnc(N4CCN(C)CC4)nc3n(Cc3ccc(F)cc3)c2=O)cc1	?	.	5	0%	?	.
O=S(=O)(Cc1ccc(Cl)cc1)c1ncc(CO)n1Cc1ccccc1	20%	4%	0	5%	1%	-6%
CCN1/C(=C/c2ccc3cccc(C)c3[n+]2CC)Sc2ccccc21	8.9µM*	0%	5	-3%	?	10µM*
O=c1c2ccccc2c2c(O)nc(-c3ccccc3)n2n1Cc1ccccc1	2%	7%	1	1%	6%	-14%[46.1 µM]
CCSc1ncnc2c1sc1nc(-c3ccco3)c3c(c12)CC(C)(C)OC3	-33%	-19%	0	12%	?	-19%[46.1 µM]
O=C(NCC(=O)N(Cc1ccc(F)cc1)C(C(=O)NC1CCCC1)c1ccco1)c1ccco1 (stereo unspecified)	13%	-3%	2	-4%	-11%	-23%[46.1 µM]
CC(=O)Nc1ccn(C2OC(C(COC(C)=O)NC(=O)C(Cc3ccccc3)NC(=O)OC(C)(C)C)C(OC(C)=O)C2OC(C)=O)c(=O)n1 (stereo unspecified)	7%	.	4	.	.	.
C=CCN1C(=O)C2(/C(=C(\O)c3ccc4c(c3)OCCO4)C(=O)C(=O)N2CCCOC)c2ccccc21 (stereo unspecified)	3%	-17%	5	6%	2.8µM*	10%[46.1 µM]
COc1ccc(C)cc1NC(=O)CCNS(=O)(=O)c1cccc2nonc12	0%	.	1	.	.	.
SMILES	Sfp inh	KDM4E inh	FBPA coupling cs	GoLoco inh red	ALDH1A1 inh	NPSR antagonist
COc1ccc(-c2noc(CN3CCOCC3)n2)cc1OC	2%	8%	3	-15%	22µM*	4%[46.1 µM]
CSc1nncc(/C(C)=N\Nc2ccccc2)n1	2%	-19%	0	-8%	?	-22%[46.1 µM]
CN(C)CCNc1nc(-c2ccco2)c2c(c1C#N)CC(C)(C)OC2	-1%	?	-3	4%	?	7%[46.1 µM]
Oc1ccc(/C=N\Nc2cc(N3CCOCC3)nc(N3CCOCC3)n2)c(O)c1	-2%	14µM*	-20	-3%	-3%	-10%
CCN(C(=O)c1ccccc1)c1ccc([N+](=O)[O-])cc1	11%	0%	10	3%	5µM*	6%
CCN(CC)CCCNC(=O)C1CCC(CNS(=O)(=O)c2ccc(Cl)cc2)CC1 (stereo unspecified)	11%	.	1	.	.	.
COc1ccc2oc(C(=O)OCC(=O)N3CCN(S(=O)(=O)c4ccc(C)cc4)CC3)c(C)c2c1	3%	.	.	.	.	.
N#C/C(=C\c1ccncc1)c1nc2ccccc2c(=O)[nH]1	-18%	?	-2	15%	7.9µM*	-17%
O=C(COC(=O)CC(c1ccccc1)c1ccccc1)Nc1c(F)cccc1F	1%	1%	2	8%	?	-36%
CC(=O)Nc1cccc(C(=O)/C=C/c2ccc(/C=C/C(=O)c3cccc(NC(C)=O)c3)cc2)c1	3%	9%	3	2%	-2%	-16%
CCOc1ccc(C(=O)COc2ccc(NC(C)=O)cc2)cc1	6%	-4%	0	-8%	0%	-15%[46.1 µM]
COc1cccc(NC(=O)CSc2ccc(-c3ccco3)nn2)c1	50µM*	.	.	.	.	.
NC(Cc1c[nH]c2ccc(OCc3ccccc3)cc12)C(=O)O (stereo unspecified)	-11%	.	0	.	.	.
COC1=CC(=O)C(O)=C/C1=C\C=C\c1ccccc1	11µM*	13µM*	-17	-8%	13µM*	.
COc1ccc(/C=C/C(O)=C(\C#N)c2nnc(N3CCOCC3)n2-c2ccccc2)cc1OC	9%	?	3	11%	13µM*	-15%
Cc1cc(C)n2nc(/C(C#N)=C/c3ccccn3)c(C#N)c2n1	16%	?	-3	11%	14µM*	-7%
Cc1cccc(CN2C(=O)N/C(=C/c3ccc(C)s3)C2=O)c1	-24%	-9%	3	87%	?	-11%[46.1 µM]
CC(NC(=O)CN(c1cccc(C(F)(F)F)c1)S(C)(=O)=O)c1ccccc1 (stereo unspecified)	8%	.	1	.	.	.
COc1cccc(/C=N/N2C(=O)CSC2=S)c1O	?	-4%	-1	158%	7.1µM*	8%
COc1ccc(N(CC(=O)NC2CCCCCC2)S(=O)(=O)c2ccccc2)cc1Cl	9%	.	.	.	.	.
c1ccc(CNc2nc(NCc3ccccc3)c3ccccc3n2)cc1	14µM*	?	-1	4%	?	?
CCOC(=O)Cn1c2[n+](c3ccccc31)CC(O)CS2 (stereo unspecified)	-9%	-5%	6	16µM*	5%	-3%[46.1 µM]

High-throughput results as filed in PubChem.
